This note sets out measurements from the supplement of paper PMC6411743.

± gives the standard deviation of the averaged measurements. Targets with the largest changes are over-represented here; the source holds about 5,400 in all.

Compound in this test: Nc1nc2c(ncn2[C@@H]2O[C@H](COP(=O)(O)OP(=O)(O)OP(=O)(O)O)[C@@H](O)[C@H]2O)c(=O)[nH]1 [guanosine triphosphate]
Description: NP40-soluble protein abundance relative to vehicle (solubility fold change) (ratio); higher = more soluble protein in presence of GTP. Put shortly: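 Crude Jurkat lysate, prepared by Dounce homogenisation, was exposed to eight concentrations from 0.1 to 10 mM for 10 min at room temperature and then 3 min at 37 °C. Solubilisation used 0.8% NP40 with benzonase for 60 min at 4 °C, followed by ultracentrifugation and TMT labelling of the supernatant for LC-MS/MS. After vsn normalisation of intensities, each value is the fold change against the detergent-processed vehicle within each replicate, across three independent experiments.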

UniProt Q6I9Y2, sequence (Q6I9Y2 whole entry): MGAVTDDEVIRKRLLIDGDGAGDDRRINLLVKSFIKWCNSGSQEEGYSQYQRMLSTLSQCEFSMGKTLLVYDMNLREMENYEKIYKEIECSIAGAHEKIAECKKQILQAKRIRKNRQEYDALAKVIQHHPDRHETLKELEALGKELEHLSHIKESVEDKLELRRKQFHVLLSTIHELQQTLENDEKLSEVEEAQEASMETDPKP
UniProt Q32P51, sequence (Q32P51 whole entry): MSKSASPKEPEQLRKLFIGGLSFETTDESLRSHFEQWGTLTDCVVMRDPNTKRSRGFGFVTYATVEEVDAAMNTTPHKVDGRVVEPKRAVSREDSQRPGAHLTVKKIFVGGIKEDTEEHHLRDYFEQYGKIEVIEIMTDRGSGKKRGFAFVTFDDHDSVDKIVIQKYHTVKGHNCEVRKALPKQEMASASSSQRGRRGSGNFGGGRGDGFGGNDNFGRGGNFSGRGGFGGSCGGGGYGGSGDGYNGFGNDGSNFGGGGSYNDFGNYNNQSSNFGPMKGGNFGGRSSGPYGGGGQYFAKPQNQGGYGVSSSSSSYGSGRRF
UniProt P55884, sequence (P55884 whole entry): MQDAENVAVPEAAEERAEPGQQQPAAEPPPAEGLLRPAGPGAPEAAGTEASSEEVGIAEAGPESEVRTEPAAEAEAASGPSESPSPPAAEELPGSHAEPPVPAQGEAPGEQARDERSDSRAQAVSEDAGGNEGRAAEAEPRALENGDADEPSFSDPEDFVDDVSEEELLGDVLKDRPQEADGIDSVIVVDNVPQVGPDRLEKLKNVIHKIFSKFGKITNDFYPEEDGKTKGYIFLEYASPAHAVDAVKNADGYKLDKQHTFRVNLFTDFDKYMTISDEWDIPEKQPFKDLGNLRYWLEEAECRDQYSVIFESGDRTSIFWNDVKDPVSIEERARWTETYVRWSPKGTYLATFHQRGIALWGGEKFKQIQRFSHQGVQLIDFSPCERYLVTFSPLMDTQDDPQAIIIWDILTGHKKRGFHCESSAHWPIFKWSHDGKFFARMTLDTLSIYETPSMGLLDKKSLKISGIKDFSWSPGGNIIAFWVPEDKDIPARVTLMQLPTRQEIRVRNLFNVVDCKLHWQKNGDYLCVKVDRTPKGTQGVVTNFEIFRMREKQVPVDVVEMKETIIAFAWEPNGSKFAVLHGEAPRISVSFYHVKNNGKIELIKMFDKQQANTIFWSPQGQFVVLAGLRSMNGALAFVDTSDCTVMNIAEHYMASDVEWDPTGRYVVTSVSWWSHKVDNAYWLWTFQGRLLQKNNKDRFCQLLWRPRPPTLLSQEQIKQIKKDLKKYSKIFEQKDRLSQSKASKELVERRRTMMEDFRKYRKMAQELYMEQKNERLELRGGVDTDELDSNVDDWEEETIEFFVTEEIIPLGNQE
UniProt Q6KCM7, sequence (Q6KCM7 whole entry): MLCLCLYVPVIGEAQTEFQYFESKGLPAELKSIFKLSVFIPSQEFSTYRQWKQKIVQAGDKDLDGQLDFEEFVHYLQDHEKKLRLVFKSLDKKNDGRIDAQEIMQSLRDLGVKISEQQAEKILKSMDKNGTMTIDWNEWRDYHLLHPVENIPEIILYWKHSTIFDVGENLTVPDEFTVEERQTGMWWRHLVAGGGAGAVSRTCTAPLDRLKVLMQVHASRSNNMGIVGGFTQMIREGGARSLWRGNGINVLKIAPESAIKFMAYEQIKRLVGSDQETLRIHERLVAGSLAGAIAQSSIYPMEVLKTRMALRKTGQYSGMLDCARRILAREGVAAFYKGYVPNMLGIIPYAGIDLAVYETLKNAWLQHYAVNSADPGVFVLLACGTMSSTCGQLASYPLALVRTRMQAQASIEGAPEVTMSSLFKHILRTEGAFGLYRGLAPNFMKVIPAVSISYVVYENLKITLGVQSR
UniProt Q12802, sequence (Q12802 whole entry): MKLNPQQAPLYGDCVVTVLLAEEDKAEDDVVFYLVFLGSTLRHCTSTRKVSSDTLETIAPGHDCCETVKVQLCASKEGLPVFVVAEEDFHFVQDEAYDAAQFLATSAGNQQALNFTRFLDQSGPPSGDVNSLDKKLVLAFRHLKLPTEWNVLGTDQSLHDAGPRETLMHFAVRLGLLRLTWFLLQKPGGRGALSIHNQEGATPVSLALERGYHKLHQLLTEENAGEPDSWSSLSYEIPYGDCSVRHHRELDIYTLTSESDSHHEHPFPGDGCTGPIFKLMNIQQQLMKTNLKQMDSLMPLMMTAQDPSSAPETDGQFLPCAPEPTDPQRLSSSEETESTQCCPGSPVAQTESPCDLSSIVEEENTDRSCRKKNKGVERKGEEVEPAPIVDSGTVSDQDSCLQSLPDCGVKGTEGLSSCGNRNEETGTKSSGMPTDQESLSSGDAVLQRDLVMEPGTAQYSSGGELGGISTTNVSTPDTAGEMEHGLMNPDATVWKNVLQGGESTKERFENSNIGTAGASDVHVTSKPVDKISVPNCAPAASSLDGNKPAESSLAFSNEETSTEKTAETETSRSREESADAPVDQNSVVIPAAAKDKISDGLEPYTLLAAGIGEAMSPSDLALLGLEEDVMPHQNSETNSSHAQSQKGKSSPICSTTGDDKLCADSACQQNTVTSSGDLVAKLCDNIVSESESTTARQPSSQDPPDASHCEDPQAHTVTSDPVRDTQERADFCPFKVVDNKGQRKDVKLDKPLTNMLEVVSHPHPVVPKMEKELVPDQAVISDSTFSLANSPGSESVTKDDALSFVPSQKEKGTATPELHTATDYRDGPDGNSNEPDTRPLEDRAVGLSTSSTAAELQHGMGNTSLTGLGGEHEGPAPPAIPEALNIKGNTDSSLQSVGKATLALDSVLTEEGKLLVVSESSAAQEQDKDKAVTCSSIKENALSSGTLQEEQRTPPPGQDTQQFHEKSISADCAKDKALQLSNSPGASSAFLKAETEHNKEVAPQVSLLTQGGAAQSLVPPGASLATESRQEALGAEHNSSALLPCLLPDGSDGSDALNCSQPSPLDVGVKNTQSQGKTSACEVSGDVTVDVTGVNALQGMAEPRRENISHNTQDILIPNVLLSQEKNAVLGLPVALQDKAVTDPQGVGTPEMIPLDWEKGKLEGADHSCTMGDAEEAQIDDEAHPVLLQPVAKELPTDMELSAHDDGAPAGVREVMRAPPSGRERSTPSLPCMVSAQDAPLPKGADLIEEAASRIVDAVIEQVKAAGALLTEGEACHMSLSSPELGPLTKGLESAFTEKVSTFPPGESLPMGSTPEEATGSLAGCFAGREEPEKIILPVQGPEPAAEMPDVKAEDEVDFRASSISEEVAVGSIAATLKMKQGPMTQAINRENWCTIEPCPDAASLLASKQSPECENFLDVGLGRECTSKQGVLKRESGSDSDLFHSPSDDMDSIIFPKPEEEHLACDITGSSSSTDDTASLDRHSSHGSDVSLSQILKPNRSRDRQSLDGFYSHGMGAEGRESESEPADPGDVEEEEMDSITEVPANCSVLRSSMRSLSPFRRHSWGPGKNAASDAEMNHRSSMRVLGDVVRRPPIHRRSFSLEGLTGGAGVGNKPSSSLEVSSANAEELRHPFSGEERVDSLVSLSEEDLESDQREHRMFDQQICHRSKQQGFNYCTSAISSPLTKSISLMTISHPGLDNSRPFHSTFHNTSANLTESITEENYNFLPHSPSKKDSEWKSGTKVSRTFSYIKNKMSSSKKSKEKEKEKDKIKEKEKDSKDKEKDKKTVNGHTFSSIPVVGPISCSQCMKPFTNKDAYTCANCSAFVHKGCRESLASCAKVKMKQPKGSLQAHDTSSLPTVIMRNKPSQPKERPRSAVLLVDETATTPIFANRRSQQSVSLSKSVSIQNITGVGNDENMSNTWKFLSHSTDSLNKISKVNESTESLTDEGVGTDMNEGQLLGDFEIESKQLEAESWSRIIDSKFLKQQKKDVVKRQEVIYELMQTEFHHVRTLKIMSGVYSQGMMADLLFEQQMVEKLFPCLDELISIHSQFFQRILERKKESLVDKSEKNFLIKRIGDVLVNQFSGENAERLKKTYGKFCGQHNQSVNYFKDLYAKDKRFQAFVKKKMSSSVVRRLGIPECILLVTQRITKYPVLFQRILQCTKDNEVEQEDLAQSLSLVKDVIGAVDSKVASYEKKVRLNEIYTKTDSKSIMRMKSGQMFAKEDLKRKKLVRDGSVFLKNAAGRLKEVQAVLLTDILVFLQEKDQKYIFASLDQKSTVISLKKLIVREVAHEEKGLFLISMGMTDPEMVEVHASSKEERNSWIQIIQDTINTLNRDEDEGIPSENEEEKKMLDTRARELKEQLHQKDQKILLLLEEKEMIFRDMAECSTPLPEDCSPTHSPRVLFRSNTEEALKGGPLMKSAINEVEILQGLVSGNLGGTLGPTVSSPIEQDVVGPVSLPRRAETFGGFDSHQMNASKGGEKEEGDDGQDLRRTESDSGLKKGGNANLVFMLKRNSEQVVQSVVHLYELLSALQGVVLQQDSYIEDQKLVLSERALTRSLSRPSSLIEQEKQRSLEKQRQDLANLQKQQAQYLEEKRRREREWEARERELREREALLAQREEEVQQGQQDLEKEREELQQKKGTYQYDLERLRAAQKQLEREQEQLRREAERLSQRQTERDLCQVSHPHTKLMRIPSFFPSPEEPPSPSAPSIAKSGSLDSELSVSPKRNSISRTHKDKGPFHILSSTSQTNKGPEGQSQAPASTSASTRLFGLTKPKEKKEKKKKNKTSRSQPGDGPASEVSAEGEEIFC
UniProt P62195, sequence (P62195 whole entry): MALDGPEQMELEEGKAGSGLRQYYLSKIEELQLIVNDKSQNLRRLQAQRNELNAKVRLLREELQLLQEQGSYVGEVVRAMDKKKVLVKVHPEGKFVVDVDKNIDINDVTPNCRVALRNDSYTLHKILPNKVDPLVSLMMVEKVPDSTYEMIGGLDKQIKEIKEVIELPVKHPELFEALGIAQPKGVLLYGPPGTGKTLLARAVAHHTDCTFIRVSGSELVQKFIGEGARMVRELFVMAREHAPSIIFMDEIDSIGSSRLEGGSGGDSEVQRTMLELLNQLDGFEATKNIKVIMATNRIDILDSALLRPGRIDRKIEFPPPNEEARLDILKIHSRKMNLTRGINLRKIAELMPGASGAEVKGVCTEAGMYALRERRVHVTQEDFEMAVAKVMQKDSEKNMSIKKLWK

Consider UniProt Q15424|Q15424-3|Q15424-4, for which the NP40-soluble protein abundance reads like this: (concentration: 0.1mM) 0.958 ± 0.048; (concentration: 0.5mM) 0.938 ± 0.052; (concentration: 1mM) 1.04 ± 0.039; (concentration: 2mM) 1.09 ± 0.081; (concentration: 4mM) 1.19 ± 0.066; (concentration: 6mM) 1.25 ± 0.041. Also, the NP40-soluble protein abundance worked out at 1.38 ± 0.083 (concentration: 8mM) and 1.44 ± 0.083 (concentration: 10mM).

With THOC7 (UniProt Q6I9Y2), the NP40-soluble protein abundance runs as follows: (concentration: 0.1mM) 0.999 ± 0.13; (concentration: 0.5mM) 1.15 ± 0.095; (concentration: 1mM) 1.6 ± 0.23; (concentration: 2mM) 1.92 ± 0.32; (concentration: 4mM) 2.31 ± 0.58; (concentration: 6mM) 2.51 ± 0.63. Further, the NP40-soluble protein abundance is, setting by setting: (concentration: 8mM) 2.43 ± 0.56; (concentration: 10mM) 2.78 ± 0.98.

For LDB1 (UniProt Q86U70), the NP40-soluble protein abundance reads like this: (concentration: 0.1mM) 1.066 ± 0.0088; (concentration: 0.5mM) 1.04 ± 0.05; (concentration: 1mM) 1 ± 0.056; (concentration: 2mM) 0.989 ± 0.024; (concentration: 4mM) 0.938 ± 0.043; (concentration: 6mM) 0.951 ± 0.021. Moreover, the NP40-soluble protein abundance reads like this: (concentration: 8mM) 0.968 ± 0.047; (concentration: 10mM) 0.931 ± 0.036.

As for UniProt Q10567|Q10567-2|Q10567-3, the NP40-soluble protein abundance by setting is: (concentration: 0.1mM) 0.918 ± 0.056; (concentration: 0.5mM) 0.927 ± 0.032; (concentration: 1mM) 0.956 ± 0.054; (concentration: 2mM) 0.943 ± 0.044; (concentration: 4mM) 0.954 ± 0.04; (concentration: 6mM) 0.919 ± 0.051. Moreover, the NP40-soluble protein abundance reads like this: (concentration: 8mM) 0.921 ± 0.05; (concentration: 10mM) 0.924 ± 0.054.

In the case of THOC2 (UniProt Q8NI27), the NP40-soluble protein abundance reads like this: (concentration: 0.1mM) 1.14 ± 0.054; (concentration: 0.5mM) 1.33 ± 0.14; (concentration: 1mM) 1.39 ± 0.15; (concentration: 2mM) 1.72 ± 0.29; (concentration: 4mM) 2.05 ± 0.4; (concentration: 6mM) 2.18 ± 0.51. In addition, the NP40-soluble protein abundance is, setting by setting: (concentration: 8mM) 2.23 ± 0.54; (concentration: 10mM) 2.16 ± 0.48.

Take UniProt Q68E01|Q68E01-2: the NP40-soluble protein abundance is, setting by setting: (concentration: 0.1mM) 1.01 ± 0.028; (concentration: 0.5mM) 1.01 ± 0.026; (concentration: 1mM) 1.03 ± 0.027; (concentration: 2mM) 1.03 ± 0.03; (concentration: 4mM) 1.08 ± 0.026; (concentration: 6mM) 1.12 ± 0.053. The NP40-soluble protein abundance is 1.11 ± 0.036 (concentration: 8mM) and 1.11 ± 0.021 (concentration: 10mM).

For SMC5 (UniProt Q8IY18), the NP40-soluble protein abundance is, setting by setting: (concentration: 0.1mM) 1.026 ± 0.0089; (concentration: 0.5mM) 1.06 ± 0.036; (concentration: 1mM) 1.03 ± 0.025; (concentration: 2mM) 1.02 ± 0.03; (concentration: 4mM) 1.009 ± 0.0054; (concentration: 6mM) 1.04 ± 0.019. Moreover, the NP40-soluble protein abundance reads like this: (concentration: 8mM) 1.05 ± 0.031; (concentration: 10mM) 1.03 ± 0.021.

As for “Q5VWV2|Q8TEW0|Q8TEW0-11|Q8TEW0-2|Q8TEW0-4|Q8TEW0-5|Q8TEW0-8 (UniProt Q8TEW0)”, the NP40-soluble protein abundance runs as follows: (concentration: 0.1mM) 1.02 ± 0.11; (concentration: 0.5mM) 1.02 ± 0.084; (concentration: 1mM) 1.05 ± 0.098; (concentration: 2mM) 1.07 ± 0.089; (concentration: 4mM) 1.17 ± 0.14; (concentration: 6mM) 1.15 ± 0.14. In addition, the NP40-soluble protein abundance (concentration: 8mM) was found to be 1.2 ± 0.14 and the NP40-soluble protein abundance (concentration: 10mM) was found to be 1.19 ± 0.1.

In the case of UniProt Q12802|Q12802-2|Q12802-4, the NP40-soluble protein abundance came out at 0.99 ± 0.12 (concentration: 0.1mM); 1.01 ± 0.092 (concentration: 0.5mM); 1.01 ± 0.099 (concentration: 1mM); 1 ± 0.12 (concentration: 2mM); 0.977 ± 0.11 (concentration: 4mM); 1.04 ± 0.11 (concentration: 6mM). The NP40-soluble protein abundance reads like this: (concentration: 8mM) 1.02 ± 0.1; (concentration: 10mM) 1.02 ± 0.084.

For DDX1 (UniProt Q92499), the NP40-soluble protein abundance by setting is: (concentration: 0.1mM) 1.02 ± 0.024; (concentration: 0.5mM) 1.02 ± 0.066; (concentration: 1mM) 0.941 ± 0.027; (concentration: 2mM) 0.971 ± 0.072; (concentration: 4mM) 0.997 ± 0.059; (concentration: 6mM) 0.993 ± 0.063. The NP40-soluble protein abundance is 0.971 ± 0.013 (concentration: 8mM) and 0.961 ± 0.038 (concentration: 10mM).

HNRNPA1L2 (UniProt Q32P51): the NP40-soluble protein abundance (concentration: 0.1mM) is 1.34 ± 0.52; the NP40-soluble protein abundance (concentration: 0.5mM) amounted to 1.32 ± 0.58; the NP40-soluble protein abundance (concentration: 1mM) was found to be 1.8 ± 0.79; the NP40-soluble protein abundance (concentration: 2mM) was 1.49 ± 0.44; the NP40-soluble protein abundance (concentration: 4mM) was determined as 1.47 ± 0.51; the NP40-soluble protein abundance (concentration: 6mM) amounted to 1.67 ± 0.65. Moreover, the NP40-soluble protein abundance (concentration: 8mM) was determined as 1.92 ± 0.8 and the NP40-soluble protein abundance (concentration: 10mM) was 1.58 ± 0.35.

As to UniProt P55884|P55884-2, the NP40-soluble protein abundance is, setting by setting: (concentration: 0.1mM) 1.02 ± 0.042; (concentration: 0.5mM) 1.07 ± 0.056; (concentration: 1mM) 1.03 ± 0.068; (concentration: 2mM) 1.14 ± 0.18; (concentration: 4mM) 1.29 ± 0.26; (concentration: 6mM) 1.46 ± 0.33. The NP40-soluble protein abundance is, setting by setting: (concentration: 8mM) 1.55 ± 0.34; (concentration: 10mM) 1.75 ± 0.36.

On to “UniProt Q6KCM7|Q6KCM7-2|Q6KCM7-3|Q6KCM7-4|Q6KCM7-5|Q6KCM7-6”, for which the NP40-soluble protein abundance amounted to 1.12 ± 0.041 (concentration: 0.1mM); 1.08 ± 0.034 (concentration: 0.5mM); 1.06 ± 0.058 (concentration: 1mM); 1.04 ± 0.016 (concentration: 2mM); 1.04 ± 0.066 (concentration: 4mM); 1.019 ± 0.0034 (concentration: 6mM). Also, the NP40-soluble protein abundance (concentration: 8mM) is 0.982 ± 0.061 and the NP40-soluble protein abundance (concentration: 10mM) came to 0.989 ± 0.098.

Take UniProt P62195: the NP40-soluble protein abundance runs as follows: (concentration: 0.1mM) 1.03 ± 0.069; (concentration: 0.5mM) 1.08 ± 0.12; (concentration: 1mM) 1.04 ± 0.14; (concentration: 2mM) 1.07 ± 0.17; (concentration: 4mM) 1.06 ± 0.15; (concentration: 6mM) 1.08 ± 0.19. For the same target, the NP40-soluble protein abundance turned out to be 1.06 ± 0.16 (concentration: 8mM) and 0.977 ± 0.15 (concentration: 10mM).

As to UniProt Q8WUQ7|Q8WUQ7-2, the NP40-soluble protein abundance is, setting by setting: (concentration: 0.1mM) 0.975 ± 0.11; (concentration: 0.5mM) 1.02 ± 0.12; (concentration: 1mM) 0.967 ± 0.13; (concentration: 2mM) 1.02 ± 0.14; (concentration: 4mM) 1.09 ± 0.13; (concentration: 6mM) 1.12 ± 0.095. The NP40-soluble protein abundance by setting is: (concentration: 8mM) 1.12 ± 0.03; (concentration: 10mM) 1.19 ± 0.11.
